# Screening results: PubChem BioAssay, National Center for Advancing Translational Sciences (NCATS)
# Rows were chosen to be rich in hits. Some 1.9% of all compounds tested hit in one or more screens of this group.
# IL-2 act: activators of IL-2; actives 0.065% (n = 360,000); IL-2 activation reporter assay, cell-based qHTS; stimulated with anti-CD3/CD4/CD28 beads; in transgenic mouse T cells; activation, % (series mostly up to about 46 µM); AID 652025; in the data active means activation above about 50%; inconclusive means mostly about 30% to 49%; further: 0% is about no effect
#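 First, unstimulated transgenic mouse T cells were exposed to compound for 60 min. Next, anti-CD3/anti-CD4-coated beads with anti-CD28 were added. Finally, after 18 h at 37 degrees C, EGFP and DsRed were imaged.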
# RXFP1 ag: RXFP1 (human) receptor agonism; Q9HBX9; HEK293T-RXFP1 cAMP TR-FRET, 30 min; response scale: percent of porcine relaxin response, buffer zero; Potency, µM (titrated, usually from 57.5 µM), inactives show top-dose activation, usual class: activators; actives 0.3% (n = 370,000); further: potency means the concentration at half of the fitted maximal effect; on the % scale 0 is the no-effect control and ±100 the full control effect; nearly all actives have a fitted effect of over 60% in size
# Target sequence (Q9HBX9 whole entry, looked up): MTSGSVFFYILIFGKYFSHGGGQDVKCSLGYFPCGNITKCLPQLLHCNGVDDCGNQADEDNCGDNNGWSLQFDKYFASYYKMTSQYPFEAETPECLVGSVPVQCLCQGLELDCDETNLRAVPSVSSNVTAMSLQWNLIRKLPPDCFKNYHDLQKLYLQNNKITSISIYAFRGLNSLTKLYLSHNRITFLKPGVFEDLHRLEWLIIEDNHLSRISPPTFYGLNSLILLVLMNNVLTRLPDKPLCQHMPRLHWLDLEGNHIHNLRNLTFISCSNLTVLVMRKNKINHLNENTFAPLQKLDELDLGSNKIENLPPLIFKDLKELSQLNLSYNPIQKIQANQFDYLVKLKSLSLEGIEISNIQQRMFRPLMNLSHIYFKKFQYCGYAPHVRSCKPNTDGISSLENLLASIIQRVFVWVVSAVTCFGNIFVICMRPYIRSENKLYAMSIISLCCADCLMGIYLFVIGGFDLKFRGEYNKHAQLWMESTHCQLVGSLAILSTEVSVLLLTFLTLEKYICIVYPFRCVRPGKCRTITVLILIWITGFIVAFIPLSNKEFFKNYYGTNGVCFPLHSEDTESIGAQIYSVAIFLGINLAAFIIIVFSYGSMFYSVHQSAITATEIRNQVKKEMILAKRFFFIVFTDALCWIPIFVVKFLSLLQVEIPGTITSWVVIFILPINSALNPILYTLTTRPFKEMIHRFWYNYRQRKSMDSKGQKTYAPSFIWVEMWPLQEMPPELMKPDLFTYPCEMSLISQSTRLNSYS
#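 HEK293T cells stably expressing RXFP1 were pretreated with the PDE4 inhibitor Ro 20174, exposed to compounds for 30 min at 37C, lysed, and cAMP was read by TR-FRET. Data normalized to buffer (basal) and 29 nM porcine relaxin (100%).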
# RXFP1 antag: antagonists of human relaxin receptor RXFP1 | Q9HBX9 | HEK293-RXFP1, relaxin-stimulated cAMP HTRF, 30 min; hits give low values | activity change, negative = inhibition, % at 57.5 µM | actives 0.59% (n = 350,000) | AID 1259400;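 active means activity change of -60% or lower, but not beyond a set lower limit; inconclusive means change between -60% and -40%, or beyond the set limit; inactive means change above -40%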; further: on the % scale 0 is the no-effect control and ±100 the full control effect
# Giardia killer: Giardia lamblia killing; Giardia lamblia trophozoite viability; activity change, % at 7.66 µM, hits read low; actives 0.15% (n = 340,000); AID 540267; in the data active means activity change below about -80%; inconclusive means between about -30% and that limit;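 further: parasites exposed to compound for two days anaerobically before the ATP read; on the % scale 0 is the no-effect control and ±100 the full control effect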
#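 Luminescent ATP signal served as the viability read-out, measured 15-30 min after adding ATP detection reagent to trophozoites that had been incubated with compounds for 48 hrs at 37 deg C anaerobically at 100 cells/well.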
# NPSR antagonist: neuropeptide S receptor (human) antagonism, cAMP. Q6W5P4. CHO-NPSR cells, cAMP TR-FRET, antagonist mode. Potency, µM (series often up to 38.3 µM), without a hit: at the highest dose activity change, negative = inhibition, usual class: inhibitors. actives 1% (n = 220,000). AID 1461; further: potency means the concentration at half of the fitted maximal effect; on the % scale 0 is the no-effect control and ±100 the full control effect; nearly all actives have a fitted effect of over 50% in size
# BRCA1 expr up: BRCA1 expression activation; actives 1.1% (n = 380,000); MCF7-BRCA1-FFLuc reporter, luminescence, 48 h; response scale: scaled: vehicle 0%, 10 µM genistein 100%; AID 624202; Potency, µM (titrated, usually from 46.1 µM), for the others: top-dose activation, actives largely listed as activators; further: potency means the concentration at half of the fitted maximal effect; nearly all actives have a fitted effect of over 80% in size
#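 Using MCF7 cells harboring a BRCA1 firefly luciferase reporter, plated 2 h before compound pinning, the screen measured luminescence after 48 h incubation. Responses were normalized to DMSO and 10 microM genistein, then fitted for concentration-effect.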
# Starred values were filed as active, the others as inactive; ? = inconclusive; · = no result given; ! = not active in a repeat; [ ] = remark or other dose. Unless noted, the call rests on the fitted dose curve; in most records, active means well fitted curve in the direction sought with a large enough effect; inconclusive means small, poorly fitted or top-dose-only effect, or another doubt; inactive means no such curve, though single readings can be large; an effect the other way counts as inactive or inconclusive.
SMILES,IL-2 act,RXFP1 ag,RXFP1 antag,Giardia killer,NPSR antagonist,BRCA1 expr up
C/C(=C(/CCO)SS/C(CCO)=C(\C)N(C=O)Cc1cnc(C)nc1N)N(C=O)Cc1cnc(C)nc1N,·,·,12,·,·,·
O=C(Nc1cccnc1)c1cc(Br)c(Br)s1,0,-1%,-10,-7,·,-29%
CCOC(=O)Cc1ccc(NC(=O)N(Cc2ccc(OC)cc2)C2CCN(C(C)=O)CC2)cc1,·,1%,-7,·,·,·
CC1CCc2nc(-c3cc4ccc(O)cc4oc3=O)sc2C1 (configuration not stated),·,·,·,-11,·,?
Fc1ccc(-c2cnn3c(-c4ccncc4)ccnc23)cc1,4,1%,13,-12,9%,?
Cc1ccc(-c2csc3ncnc(Sc4nnnn4-c4ccccc4)c23)cc1,·,·,·,·,·,-51%
Cc1cccc(N2CCN(C(=O)c3cc4c(=O)n(C)c5ccccc5c4n3C)CC2C)c1 (configuration not stated),-5,-1%,-77*,11,?,-57%
CCOc1ccc(NC(=O)Nc2ccon2)cc1,1,-2%,2,-15,·,10µM*
O=C1NCCN/C1=C\C(=O)c1ccc(Br)cc1,0,1%,-6,-19,-4%,?
O=C(/C=C/Nc1ccc(F)cc1Br)c1ccccc1,0,0%,7,-89*,-3%,-46%
CCOC(=O)C1CCCN(C(=O)CC(C)c2ccccc2)C1 (configuration not stated),-2,1%,16,-3,-7%[46.1 µM],13µM*
Cc1cc(Br)ccc1OCC(=O)N1CCCCCC1,0,-1%,4,-2,?,26%
CCOC(=O)c1nnc(-c2ccc(C)cc2)nc1N1CCSCC1,-2,0%,-68*,14,-30%,0%
O=C(COc1ccccc1C(=O)Nc1cccc(F)c1)Nc1ccc(Br)cc1,·,·,·,·,·,-11%
Cc1ccc(N/C=C/c2onc(C)c2[N+](=O)[O-])cc1,0,2%,6,5,-10%,6.3µM*
COc1ccc(-c2nc3ccccn3c2NCc2ccc3c(c2)OCO3)cc1,-2,5%,6,6,-2%[46.1 µM],7.9µM*
COc1ccccc1/C=N/Nc1nncc2ccccc12,0,2%,0,6,-3%,10µM*
Cc1ccc(-n2c(C)nc3ccsc3c2=O)cc1,-1,·,-30,12,·,-1%
O=C(c1ccco1)N1CCN(Cc2ccccc2Br)CC1,-1,0%,7,9,·,16µM*
CCC(C)NCCOCCOc1ccc(Cl)c(C)c1C (configuration not stated),-2,0%,-68*,-1,4%,-30%
O=C(Nc1ccc(Cl)cc1)N1CC=CCC1,0,2%,-11,12,-19%[46.1 µM],7.9µM*
O=C(Nc1nc2nccc(-c3ccccc3)n2n1)c1ccc(F)cc1,4,0%,-7,10,-5%,4%
CCn1c(O)c(N=NC(=S)NCC2CCCO2)c2ccccc21 (configuration not stated),0,1%,-1,-23,7.9µM*,-38%
CN(C)S(=O)(=O)c1ccc(C(=O)Nc2ccc3ncccc3c2)cc1,0,-1%,-1,8,·,13µM*
COc1cccc(/C=C2/SC(=S)N(CC(=O)Nc3nccs3)C2=O)c1,·,·,·,-20,·,5%
SMILES,IL-2 act,RXFP1 ag,RXFP1 antag,Giardia killer,NPSR antagonist,BRCA1 expr up
Cc1ccsc1CN(Cc1ccco1)C(=O)c1ccc(Cl)cc1,·,5%,-74*,·,·,·
CCOC(=O)N/N=C/c1c(F)cccc1F,0,1%,12,-5,6%,82%
CC(=O)O[C@@]12CO[C@@H]1C[C@H](O)[C@@]1(C)C(=O)[C@H](O)C3=C(C)[C@@H](OC(=O)C(O)[C@@H](NC(=O)OC(C)(C)C)c4ccccc4)C[C@@](O)([C@@H](OC(=O)c4ccccc4)[C@H]21)C3(C)C (some centres not stated),·,·,·,·,·,0%
O=C(O)c1ccc(Cn2cc(/C=C\[N+](=O)[O-])c3ccccc32)o1,0,0%,12,2,·,0%
CCOC(=O)CSc1nc2cc(C)ccc2cc1C#N,24,9%,20,2,-7%[46.1 µM],12%
O=C(CN1C(=O)CCC1=O)Nc1nc(-c2nc3ccccc3s2)cs1,-2,-1%,·,10,6%[46.1 µM],5µM*
CC1CN(c2ccc([N+](=O)[O-])c(NCCOc3ccc(Cl)cc3)c2)CC(C)N1 (configuration not stated),-1,2%,-97*,-3,·,-84%
N=c1ccn2c(n1)O[C@H]1[C@@H](O)[C@@H](CO)O[C@H]12,·,·,·,·,-6%[46.1 µM],·
OC1(c2ccc(Cl)cc2)CCNCC1,·,·,-30,·,·,·
CCN(CCCNC(=O)c1cc(Nc2ccccc2OC)nc2ccccc12)c1cccc(C)c1,·,3%,·,·,·,-35%
COc1ccc(NS(=O)(=O)c2ccc(NC(=S)NC(=O)/C=C/c3ccccc3)cc2)nn1,0,4%,-13,6,7.9µM*,-1%
O=C(CC12CC3CC(CC(C3)C1)C2)N/N=C/c1ccc([N+](=O)[O-])o1,-1,3%,6,-94*,-41%,-96%
Nc1cc(Cl)nc(N/N=C/c2ccccc2[N+](=O)[O-])n1,0,-1%,-2,-13,-3%[46.1 µM],11µM*
O=C(NC(=S)NNC(=O)c1ccccc1O)c1ccco1,1,2%,-17,-10,6%,-56%
O=S1(=O)C2CC3C=CC2(CN1Cc1ccccc1)O3 (configuration not stated),·,·,·,0,·,·
N#CC(C#N)=C1NC2(CCCCC2)Cc2ccccc21,0,5%,-9,-10,-15%,-3%
O=C(N/N=C/C(Cl)=C/c1ccccc1)c1ccccc1F,2,-3%,13,-9,·,10µM*
CC1CCN(c2nc(-c3ccccc3)c(C#N)c(=O)[nH]2)CC1,2,14%,-3,-4,13µM*,-14%
Nc1c(C(=O)Nc2ccc3c(c2)OCCO3)nnn1Cc1ccc(F)cc1,0,0%,-12,11,·,8.9µM*
CCc1ccc(C(=O)Nc2cc3c(cc2Cl)OCCCO3)cc1,1,3%,-6,-4,-29%[46.1 µM],81%
O=C(NCCc1ccccc1)c1ccc([N+](=O)[O-])cc1,-1,3%,-8,-12,-8%[46.1 µM],35%
CCCCCCn1cnc2c(oc3nc4c(cc32)CCCC4)c1=O,-1,0%,3,18,-20%[46.1 µM],3.5µM*
COc1ccccc1CNC(=O)c1cc(S(=O)(=O)N2CCCC2)cn1C,1,0%,-5,-3,·,-1%
COc1ccccc1NC(=O)CCCc1nnc2n(C)c(=O)c3sccc3n12,1,4.5µM*,11,0,·,1%
